Screening data as filed in PubChem.
Beta2AR agonist = activates human beta-2 adrenergic receptor causing internalization; P07550; Am2.2-beta2AR cells, FAP receptor internalization, flow cytometry; response, % (concentration not given with the values); 0.43% of 340,000 active;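 active means response above a set limit, near 3 SD of response in nonfluorescent compounds, cut at about 42% in these data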
DYRK1A inh = inhibitors of rat Dyrk1A kinase | inhibition, % at 12.5 µM | ADP-Glo luminescence, NFATc1 peptide | AID 504441 | 0.43% of 310,000 active; in the data active means inhibition above about 50%;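 further: plate controls were vehicle with enzyme for no effect and no enzyme for full effect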
dFosB act-1 = enhances mouse delta FosB homodimer DNA binding | activation, % at 25 µM | P13346 | purified delta FosB, TAMRA-CDK5 oligo fluorescence polarization; percent of positive-control signal above neutral wells | 0.99% of 340,000 active;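 active means mean activation above about 17%, with every replicate also reaching it, limit read from the data, passing the limit was not always enough; inconclusive means only one of the two conditions met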
Target sequence (P13346 whole entry, looked up): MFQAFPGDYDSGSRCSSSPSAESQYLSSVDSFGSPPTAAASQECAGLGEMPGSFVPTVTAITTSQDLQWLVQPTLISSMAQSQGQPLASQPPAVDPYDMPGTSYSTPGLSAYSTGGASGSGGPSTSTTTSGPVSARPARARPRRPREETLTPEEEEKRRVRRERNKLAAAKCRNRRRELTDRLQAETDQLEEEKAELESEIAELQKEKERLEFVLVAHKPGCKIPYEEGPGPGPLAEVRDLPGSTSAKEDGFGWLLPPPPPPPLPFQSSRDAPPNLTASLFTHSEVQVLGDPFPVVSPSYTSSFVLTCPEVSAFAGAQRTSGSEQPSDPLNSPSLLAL
A1 inh = inhibitors of the anti-apoptotic protein A1, read as caspase activation | MEF A1-2A-BIM cells, Caspase-Glo 3/7 luminescence, 3 h; percent of clofoctol response, vehicle zero | caspase activation, % (test concentration not listed) | 0.066% of 330,000 active;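 active means over half of replicate activation scores above 10%, or exactly half above 10 with the replicate mean above 10; inconclusive means replicate mean below 10 yet half the replicates above 10; inactive means over half of replicates below 10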
dFosB act-2 = enhances mouse delta FosB homodimer binding to DNA; shares compounds with dFosB act-1; purified delta FosB, TAMRA-CDK5 oligo fluorescence polarization; normalised: neutral wells 0, positive control 100; activation, % at 24.9 µM; 2,400 tested, under 10 active; AID 588690;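 active means highest replicate activation at or above 34% and every replicate reaching that threshold; inconclusive means meets only one of the two criteria; inactive means meets neither criterion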;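 further: higher polarization means more probe DNA bound by delta FosB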
* hit, by the source's call; ? = inconclusive; nt = no result given. Hits are enriched below; roughly 1.6% of the tested compounds scored in any of these assays.

SMILES	Beta2AR agonist	DYRK1A inh	dFosB act-1	A1 inh	dFosB act-2
COc1ccc(C(=O)Nc2nnc(S(=O)(=O)Cc3ccccc3)s2)cc1	3.4	-1.5	23.1*	-1.1	7.2
O=C(NCCS(=O)(=O)N1CCN(Cc2ccccc2)CC1)c1ccc(F)cc1	3.2	-2.6	-0.9	0.3	nt
CCN1CCN(CC#CCOc2ccccc2OC)CC1	-0.5	-3.0	1.7	0.4	nt
O=C(COC(=O)CNC(=O)c1ccc(Br)cc1)Nc1nnc(-c2ccccc2)o1	3.0	-4.2	20.5*	0.1	-1.1
Cc1ccc(CNC(=O)[C@@H](NC(=O)C2CCN(C(=O)[C@@H](N)CC(C)C)CC2)C(C)C)cc1	-5.3	-4.6	-6.9	0.0	nt
COc1cccc2sc(/N=C/N(C)C)nc12	-0.7	11.4	5.8	-4.7	nt
CN1c2ccsc2/C(=N/NC(=O)c2c(F)cccc2F)CS1(=O)=O	-0.9	17.1	0.9	0.4	nt
O=C(CSc1nc2cc(Cl)c(Cl)cc2[nH]1)c1ccc2c(c1)OCO2	0.1	4.9	28.1*	0.3	3.6
Cc1nc(SCC(=O)N(C)C2CCS(=O)(=O)C2)c(C#N)c(C)c1C (stereo not drawn)	9.7	-11.5	1.1	-0.9	nt
Nc1c(S(=O)(=O)c2cccs2)c2nc3ccccc3nc2n1Cc1cccs1	7.8	-3.8	25.9*	0.3	-0.1
COc1ccc(/C=C/c2nc3ccccc3n2Cc2ccccc2OC)cc1	-7.6	3.9	25.0*	-0.2	0.5
O=C(Cn1ncc2c([nH]c3ccccc32)c1=O)Nc1ccc(F)cc1F	-4.8	-3.6	63.6*	-0.8	9.0
NC(=O)NC(Cc1ccccc1)C(=O)NNC(=O)COc1ccccc1Cl (stereo not drawn)	-5.4	-1.0	3.7	0.4	nt
CCc1cccc2c(C(=O)COC(=O)c3ccccc3)c[nH]c12	4.4	-1.3	-3.2	-2.2	nt
Cc1cc(C)cc(C(=O)Nc2ccc(NC(=O)c3cccs3)cc2)c1	-18.0	1.7	24.7*	-0.3	3.9
COc1ccc(C(=O)Oc2c(CN3CCOCC3)cc(Cl)c3cccnc23)cc1OC	nt	nt	nt	0.3	nt
CC(=O)c1c(C)[nH]c(C(=O)OCC(=O)N2CCc3ccccc32)c1C	29.0	-7.9	28.8*	1.2	7.9
Cc1c(Cl)cccc1NC(=O)Cn1cc(C(F)(F)F)cc(Cl)c1=O	-5.8	4.0	56.8*	0.2	1.5
CC(=O)Nc1ccc(NC(=O)Cn2c(=O)n(-c3ccc(F)cc3)c(=O)c3oc4ccccc4c32)cc1	0.7	-6.8	20.7*	-0.1	0.6
O=C(CSc1nc(C2CC2)nc2ccccc12)Nc1ccccc1	2.6	1.4	35.8*	-0.8	-1.5
Cn1nc(-c2ccccc2)c(CO)c1Oc1ccc(F)cc1	-1.1	2.3	-1.8	0.3	nt
COc1ccc(NC(=O)Nc2c(O)ccc3ccccc23)cc1	11.5	-3.0	-14.3	0.4	nt
C/C(=N\NC(=O)c1nnn(-c2nonc2N)c1CSc1ccccc1)c1ccco1	-9.5	6.0	38.1*	-0.1	4.4
Cc1cccc(C)c1NS(=O)(=O)c1ccc(NC(=O)c2ccc(Cl)c([N+](=O)[O-])c2)cc1	8.4	-2.3	39.6*	0.3	-1.5
COc1ccc(Cl)cc1NC(=O)CCc1nnc2ccc(N3CCC4(CC3)OCCO4)nn12	1.8	-0.7	-1.0	0.9	nt
SMILES	Beta2AR agonist	DYRK1A inh	dFosB act-1	A1 inh	dFosB act-2
COc1cc(Cl)c(C)cc1NC(=O)c1ccccc1-n1cnnn1	0.9	8.1	-1.5	2.1	nt
C[C@H](CO)N1C[C@H](C)[C@H](CN(C)Cc2ccccc2)Oc2c(NC(=O)Nc3ccc(F)cc3)cccc2C1=O	-6.3	17.4	-7.8	-0.1	nt
COc1ccc(Nc2cc(C(=O)NCCCN3CCOCC3)c3ccccc3n2)cc1	5.9	5.0	-2.3	0.2	nt
Cc1cccn2c(=O)c3cc(C(=O)NCCc4ccccc4)c(=N)n(Cc4ccco4)c3nc12	-0.3	-4.4	5.3	0.0	nt
O=C(CCc1ccccc1)N/N=C/c1cccc(O)c1	7.6	16.5	1.2	-0.1	nt
Cc1ccc(-n2nc3c(=O)n(CC(=O)NCCc4ccc(Cl)cc4)nc(C)c3c2C)cc1	-0.6	-2.8	50.6*	0.3	0.1
O=C(NCC1CCCO1)C(=O)N/N=C/c1cccc(Cl)c1 (stereo not drawn)	-5.5	nt	2.8	-0.1	nt
CCc1ccc(CNC(=O)CCn2nc(C)c3c(C)n(-c4ccccc4)nc3c2=O)cc1	-3.4	2.5	73.4*	0.0	6.4
Cc1cc(C)cc(C(=O)Nc2ccc(NC(=O)Cc3ccccc3)cc2)c1	-4.3	13.9	42.7*	-0.7	5.0
O=C(CN1C(=O)S/C(=C\c2ccc(Cl)cc2)C1=O)NNC(=O)c1ccccc1O	-11.6	-4.8	26.0*	0.4	2.2
COc1ccc(CNc2nc3c(c(=O)[nH]c(=O)n3C)n2Cc2ccccc2C)cc1	9.1	-0.4	17.9*	-0.2	0.2
COc1cc2c(cc1OC)-c1cc(Nc3ccc(F)cc3)nc(=O)n1CC2	-2.3	6.0	37.3*	0.3	2.5
Cc1cccc(NS(=O)(=O)c2ccc3c(c2)Cc2cc(S(=O)(=O)Nc4cccc(C)c4C)ccc2-3)c1C	-0.8	1.9	24.3*	0.1	1.0
O=C(NC1CC1)c1ccc(Cl)c(S(=O)(=O)N2CCOCC2)c1	-5.7	-8.2	-2.5	0.2	nt
COCCn1c(=S)[nH]c2cc(C(=O)N3CCN(Cc4ccc5c(c4)OCO5)CC3)ccc2c1=O	-5.2	-10.4	-12.9	0.3	nt
Cc1nn(Cc2ccc(Cl)cc2Cl)c(C)c1NC(=O)Cn1nc([N+](=O)[O-])c(Cl)c1C	-3.6	-2.8	43.6*	3.9	0.7
CCCCc1ccc(NC(=O)CSc2nc3ncccc3[nH]2)cc1	-3.7	-1.5	19.6*	-2.0	-1.0
Cc1cccc(C(=O)N/N=C2\CS(=O)(=O)N(C)c3ccsc32)c1	-1.3	1.6	26.3*	-0.5	0.6
O=C(Cn1c(=O)n(-c2ccc(F)cc2)c(=O)c2sccc21)NC1CCCCC1	-10.9	0.0	31.3*	0.5	4.7
COC(=O)COc1ccc(/C=C2\SC(=O)N(CC(=O)Nc3ccccc3F)C2=O)cc1	-7.9	-3.1	32.7*	0.0	-2.3
COc1ccc(-c2cc3c(=O)n(CC(=O)Nc4cccc(Cl)c4)ncn3n2)cc1	3.2	nt	42.0*	0.2	2.2
Cc1cc(C)cc(OCC(=O)N/N=C/c2ccco2)c1	9.8	-2.2	-0.1	-0.2	nt
CN(C)c1nc(NCc2ccccc2)nc(N/N=C/c2cccc(Br)c2)n1	-1.3	-2.5	57.3*	-0.1	3.7
